In PubChem BioAssay (Tox21):
Inconclusive results are not listed. Activity calls are given as the source filed them. Unless noted, calls come from the whole dose curve; as a rule, active = well fitted curve in the direction sought with a large enough effect in the repeat runs; inconclusive = weak or mixed curves; inactive = flat fitted curve, though single readings scatter.

Assays:
[1] = qHTS assay to test for compound auto fluorescence at 535 nm (green) in HEK293 cells (AID 720680)
[2] = qHTS assay to test for compound auto fluorescence at 460 nm (blue) in HEK293 cell free culture (AID 720681)
In short: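 Test compounds were pinned into cell-free culture medium (DMEM with 10% FBS) and fluorescence was read directly at Ex/Em 405/460 nm. Signals were expressed as fluorescence equivalents of triamterene, with DMSO vehicle as control.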

[3] = qHTS assay to test for compound auto fluorescence at 535 nm (green) in HEK293 cell free culture (AID 720682)
In short: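 Using fluorescein as calibrant, autofluorescence was quantified at 485/535 nm in cell-free DMEM containing 10% FBS after pintool addition of compound or vehicle.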

[4] = qHTS assay to test for compound auto fluorescence at 590 nm (red) in HEK293 cell free culture (AID 720683)
In short: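 Tox21 10K library compounds were pinned into cell-free DMEM with 10% FBS and fluorescence was read at excitation 540 nm. Activity is expressed as Rose Bengal sodium equivalency.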

[5] = qHTS assay to test for compound auto fluorescence at 590 nm (red) in HepG2 cell free culture (AID 720684)
In short: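 Readout: intrinsic compound fluorescence at 590 nm emission after 540 nm excitation, scaled to Rose Bengal sodium. Matrix was cell-free MEM with 10% FBS; DMSO vehicle wells served as control.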

[6] = qHTS assay to test for compound auto fluorescence at 460 nm (blue) in HepG2 cell free culture (AID 720685)
In short: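 Cell-free plates of MEM plus 10% FBS received 23 nL compound or DMSO vehicle; blue-channel (405/460 nm) intensity scored against triamterene as reference fluorophore.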

[7] = qHTS assay to test for compound auto fluorescence at 535 nm (green) in HepG2 cell free culture (AID 720686)
[8] = qHTS assay to test for compound auto fluorescence at 460 nm (blue) in HepG2 cells (AID 720687)
In short: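 Cells (2,000/well in MEM with 10% FBS) attached overnight at 37 C, then were exposed to compound or DMSO for 1 hr at 37 C, 5% CO2. Fluorescence read at Ex/Em 405/460 nm, expressed as triamterene-equivalent signal.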

[9] = biological target: Glucocorticoid receptor (Homo sapiens) (UniProt P04150); test: qHTS assay to identify small molecule agonists of the glucocorticoid receptor (GR) signaling pathway (AID 720691; active = well fitted activation curve with a large enough effect in the signal ratio in the repeat runs, not every such curve was filed as active; the % refers to the signal ratio)
Chain of Glucocorticoid receptor (Homo sapiens) (P04150 whole entry, looked up): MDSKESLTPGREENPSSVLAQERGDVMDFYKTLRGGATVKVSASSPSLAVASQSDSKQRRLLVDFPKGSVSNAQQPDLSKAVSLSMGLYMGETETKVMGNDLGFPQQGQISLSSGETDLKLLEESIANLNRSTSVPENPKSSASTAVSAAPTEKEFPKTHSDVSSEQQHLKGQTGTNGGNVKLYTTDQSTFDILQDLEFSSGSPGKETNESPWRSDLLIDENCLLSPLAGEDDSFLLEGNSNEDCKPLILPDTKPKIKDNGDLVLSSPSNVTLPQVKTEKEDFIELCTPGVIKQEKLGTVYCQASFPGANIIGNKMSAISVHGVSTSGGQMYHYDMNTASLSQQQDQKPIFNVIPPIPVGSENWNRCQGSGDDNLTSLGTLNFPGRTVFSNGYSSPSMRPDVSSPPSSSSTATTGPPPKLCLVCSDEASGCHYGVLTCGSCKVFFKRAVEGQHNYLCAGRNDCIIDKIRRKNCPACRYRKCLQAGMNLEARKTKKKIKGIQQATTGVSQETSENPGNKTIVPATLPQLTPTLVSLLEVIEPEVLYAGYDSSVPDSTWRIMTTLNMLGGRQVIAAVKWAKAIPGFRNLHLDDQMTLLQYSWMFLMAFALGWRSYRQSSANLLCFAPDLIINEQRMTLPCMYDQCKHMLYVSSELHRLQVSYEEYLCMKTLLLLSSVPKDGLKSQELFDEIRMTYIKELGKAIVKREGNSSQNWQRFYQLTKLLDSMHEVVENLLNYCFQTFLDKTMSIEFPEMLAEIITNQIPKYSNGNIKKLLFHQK
In short: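 Steps: seed GR-bla HeLa cells, incubate 4 h at 37 C/5% CO2; pin-transfer DMSO-dissolved compounds; incubate 18 h at 37 C; add LiveBLAzer B/G FRET substrate; after 2 h at room temperature, measure fluorescence.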
% is set by controls: 0 for no effect and ±100 for the full control effect.

CC[C@]1(O)C[C@H]2CN(CCc3c([nH]c4ccccc34)[C@@](C(=O)OC)(c3cc4c(cc3OC)N(C=O)[C@H]3[C@@](O)(C(=O)OC)[C@H](OC(C)=O)[C@]5(CC)C=CCN6CC[C@]43[C@@H]65)C2)C1
inactive: outcome [1] | Potency [2] | outcome [3] | outcome [4] | outcome [5] | Potency [6] | outcome [7]

C[C@@H](O)[C@H]1C(=O)N2C(C(=O)O)=C([C@H]3CCCO3)S[C@H]12
inactive: outcome [1] | Potency [2] | outcome [3] | outcome [4] | outcome [5] | Potency [6] | outcome [7] | Potency [8]

C=CCc1ccccc1OCC(O)CNC(C)C (centres undefined)
inactive: outcome [1] | Potency [2] | outcome [3] | outcome [4] | outcome [5] | Potency [6] | outcome [7]

O=[N+]([O-])c1ccc(O/N=C/c2cc(Br)c(O)c(Br)c2)c([N+](=O)[O-])c1
inactive: outcome [1] | Potency [2] | outcome [3] | outcome [4] | outcome [5] | Potency [6] | outcome [7] | Potency [8]

C[C@@H]1CC(=O)NN=C1c1ccc(NN=C(C#N)C#N)cc1
inactive: outcome [1] | Potency [2] | outcome [3] | outcome [4] | outcome [5] | Potency [6] | outcome [7] | Potency [8]

O=[N+]([O-])c1cc(C2CCCCC2)c(O)c([N+](=O)[O-])c1
inactive: outcome [1] | Potency [2] | outcome [3] | outcome [4] | outcome [5] | Potency [6] | outcome [7]

CCCCCC#CC(=O)OC
inactive: outcome [1] | Potency [2] | outcome [3] | outcome [4] | outcome [5] | Potency [6] | outcome [7]

C[C@]1(Cn2ccnn2)[C@H](C(=O)O)N2C(=O)C[C@H]2S1(=O)=O
inactive: outcome [1] | Potency [2] | outcome [3] | outcome [4] | outcome [5] | Potency [6] | outcome [7]

C=C1CCC2CC1C2(C)C (centres undefined)
inactive: outcome [1] | Potency [2] | outcome [3] | outcome [4] | outcome [5] | Potency [6] | outcome [7] | Potency [8]

c1ccc2sc(SN(C3CCCCC3)C3CCCCC3)nc2c1
inactive: outcome [1] | Potency [2] | outcome [3] | outcome [4] | outcome [5] | Potency [6] | outcome [7] | Potency [8]

CCc1ccccc1
inactive: outcome [1] | Potency [2] | outcome [3] | outcome [4] | outcome [5] | Potency [6] | outcome [7] | Potency [8]

CN(C)CCC=C1c2ccccc2C=Cc2ccccc21
inactive: outcome [1] | Potency [2] | outcome [3] | outcome [4] | outcome [5] | Potency [6] | outcome [7]

CC1=C(CC=O)C(C)(C)CCC1
inactive: outcome [1] | Potency [2] | outcome [3] | outcome [4] | outcome [5] | Potency [6] | outcome [7] | Potency [8]

COc1cc(C(=O)NC2CCN(C)CC2)ccc1Nc1ncc2c(n1)N(C1CCCC1)CC(F)(F)C(=O)N2C
inactive: outcome [1] | Potency [2] | outcome [3] | outcome [4] | outcome [5] | Potency [6] | outcome [7] | Potency [8]

O=C(O)CCC(=O)C(=O)O
inactive: outcome [1] | Potency [2] | outcome [3] | outcome [4] | outcome [5] | Potency [6] | outcome [7] | Potency [8] | Potency [9]

C[C@@H](CN(C)C)CN1c2ccccc2Sc2ccccc21
inactive: fluorescence, % of fluorescein [1] -0.0143% [at 18.6 µM] | fluorescence, % of fluorescent control [2] 0.0136% [at 18.6 µM] | activity change [3] -0.0963% [at 18.6 µM] | fluorescence, % of fluorescent control [4] 0.012% [at 18.6 µM] | fluorescence, % of Rose Bengal [5] -0.209% [at 18.6 µM] | fluorescence, % of fluorescent control [6] 0.0401% [at 18.6 µM] | fluorescence, % of fluorescein control [7] -0.0052% [at 18.6 µM] | fluorescence, % of fluorescent control [8] -0.0799% [at 18.6 µM]

COc1cc(Nc2c(C#N)cnc3cc(OCCCN4CCN(C)CC4)c(OC)cc23)c(Cl)cc1Cl
inactive: outcome [1] | Potency [2] | outcome [3] | outcome [4] | outcome [5] | Potency [6] | outcome [7] | Potency [8]

Nc1ccc(N=Nc2ccccc2)c(N)c1
inactive: outcome [1] | Potency [2] | outcome [3] | outcome [4] | outcome [5] | Potency [6] | outcome [7] | Potency [8] | Potency [9]

C/C=C/C=C/C=O
inactive: outcome [1] | Potency [2] | outcome [3] | outcome [4] | outcome [5] | Potency [6] | outcome [7] | Potency [8] | Potency [9]

COC(=O)C1=C(C)NC(C)=C(C(=O)O[C@@H]2CCCN(Cc3ccccc3)C2)[C@@H]1c1cccc([N+](=O)[O-])c1
inactive: outcome [1] | Potency [2] | outcome [3] | outcome [4] | outcome [5] | Potency [6] | outcome [7] | Potency [8]

Clc1cc(Cl)nc(Cl)n1
inactive: outcome [1] | Potency [2] | outcome [3] | outcome [4] | outcome [5] | Potency [6] | outcome [7] | Potency [8]

C=C(C)CCCC(C)CCO (centres undefined)
inactive: outcome [1] | Potency [2] | outcome [3] | outcome [4] | outcome [5] | Potency [6] | outcome [7] | Potency [8]

O=C=Nc1ccc(Cl)c(Cl)c1
inactive: outcome [1] | Potency [2] | outcome [3] | outcome [4] | outcome [5] | Potency [6] | outcome [7] | Potency [8]

CC(C)C[C@H](NC(=O)[C@H](CCc1ccccc1)NC(=O)CN1CCOCC1)C(=O)N[C@@H](Cc1ccccc1)C(=O)N[C@@H](CC(C)C)C(=O)[C@@]1(C)CO1
inactive: outcome [1] | Potency [2] | outcome [3] | outcome [4] | outcome [5] | Potency [6] | outcome [7] | Potency [8]
